ChEMBL document CHEMBL3988442, “University of Dundee, Small-Polar-MMV Screening Library” (2021)
For some assays here: Entries with a potency or affinity are not part of this list.

Assays:
Design in all cases: scale not given: direction of the effect not stated beside the values
[1] = molecular target: Protein translocase subunit SecA (Escherichia coli (strain K12)) (UniProt P10408); assay: Assay to Identify E. coli SecA ATPase Inhibitors; type: functional; conditions: 30 µM
[2] = molecular target: T1, Ubiquitin-activating enzyme e1, putative (Leishmania donovani (strain BPK282A1)) (UniProt E9BSI1); assay: Leishmania donovani Ubiquitin Activating Enzyme (LdE1); type: functional; conditions: 30 µM
T1 sequence (whole entry): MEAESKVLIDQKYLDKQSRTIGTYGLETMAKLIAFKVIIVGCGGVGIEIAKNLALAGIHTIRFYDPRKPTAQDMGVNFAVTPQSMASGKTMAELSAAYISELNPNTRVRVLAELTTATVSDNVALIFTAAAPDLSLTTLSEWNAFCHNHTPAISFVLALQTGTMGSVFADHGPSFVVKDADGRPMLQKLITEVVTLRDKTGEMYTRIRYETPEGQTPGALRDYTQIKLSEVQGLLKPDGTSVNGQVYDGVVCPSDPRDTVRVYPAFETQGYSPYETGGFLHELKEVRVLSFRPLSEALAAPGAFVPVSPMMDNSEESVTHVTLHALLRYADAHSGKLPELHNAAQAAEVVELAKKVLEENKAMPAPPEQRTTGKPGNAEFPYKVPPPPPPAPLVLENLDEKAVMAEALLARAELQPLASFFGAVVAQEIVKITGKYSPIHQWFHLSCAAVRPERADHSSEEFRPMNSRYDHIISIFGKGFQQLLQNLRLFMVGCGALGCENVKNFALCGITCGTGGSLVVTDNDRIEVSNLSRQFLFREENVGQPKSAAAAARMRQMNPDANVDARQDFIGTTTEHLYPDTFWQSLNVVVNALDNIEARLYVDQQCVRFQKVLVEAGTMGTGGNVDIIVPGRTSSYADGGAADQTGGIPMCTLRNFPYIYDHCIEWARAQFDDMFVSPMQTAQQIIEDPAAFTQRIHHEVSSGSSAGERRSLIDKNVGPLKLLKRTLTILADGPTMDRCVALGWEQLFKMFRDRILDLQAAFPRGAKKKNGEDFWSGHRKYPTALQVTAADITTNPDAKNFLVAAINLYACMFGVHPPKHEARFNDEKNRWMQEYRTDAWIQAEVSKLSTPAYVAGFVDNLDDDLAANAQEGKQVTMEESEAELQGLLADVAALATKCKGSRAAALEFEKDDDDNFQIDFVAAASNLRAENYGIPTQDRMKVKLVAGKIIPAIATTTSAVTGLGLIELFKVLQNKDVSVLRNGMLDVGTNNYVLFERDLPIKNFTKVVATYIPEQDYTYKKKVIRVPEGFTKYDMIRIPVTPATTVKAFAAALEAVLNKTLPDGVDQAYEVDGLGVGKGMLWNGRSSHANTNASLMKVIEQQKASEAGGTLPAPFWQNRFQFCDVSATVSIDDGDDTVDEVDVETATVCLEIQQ

[3] = molecular target: AMP-activated protein kinase, AMPK (Homo sapiens) (UniProt P54646+O43741+P54619+Q9UGJ0+Q9Y478+Q13131+Q9UGI9); assay: AMP-dependent Kinase enzyme assay. An in vitro enzyme assay that detects ADP turnover that is directly proportional to AMPK activity. This uses naive AMPK that is activated during the assay with MK-8722; type: functional; conditions: 30 µM
[4] = molecular target: Sialic acid-binding Ig-like lectin 9 (Homo sapiens) (UniProt Q9Y336); assay: Hs-Siglec9 ALPHAscreen SOP 20170721; conditions: 10 µM
Trypanosoma cruzi = assay: Trypanosoma cruzi phosphomannomutase and mannose-1-phosphate guanylyltransferase assay; type: functional; conditions: 10 µM
[5] = molecular target: T2, Arginase-2, mitochondrial (Homo sapiens) (UniProt P78540); assay: in vitro enzyme assay to detect the production of urea directly proportional to the activity of Arginase II; type: functional; conditions: 33.3 µM; also: in the data most compounds retested in dose-response had high values
T2 sequence (whole entry): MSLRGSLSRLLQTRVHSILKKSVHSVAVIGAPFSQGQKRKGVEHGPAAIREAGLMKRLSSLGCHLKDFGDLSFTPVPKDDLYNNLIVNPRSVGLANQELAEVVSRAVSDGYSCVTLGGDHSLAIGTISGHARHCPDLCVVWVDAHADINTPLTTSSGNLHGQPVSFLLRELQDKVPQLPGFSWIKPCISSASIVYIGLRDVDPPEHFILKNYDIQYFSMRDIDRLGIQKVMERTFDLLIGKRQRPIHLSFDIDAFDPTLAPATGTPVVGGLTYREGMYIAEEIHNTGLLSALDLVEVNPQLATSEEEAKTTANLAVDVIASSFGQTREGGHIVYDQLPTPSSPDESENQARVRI

[6] = molecular target: T3, Proteasome subunit beta (Trypanosoma cruzi) (UniProt O96673); assay: Trypanosoma cruzi proteasome chymotrypsin-like activity (TcProtChymo) assay.; also: in the data most compounds retested in dose-response had high values; type: functional; conditions: 9.37 µM
T3 sequence (whole entry): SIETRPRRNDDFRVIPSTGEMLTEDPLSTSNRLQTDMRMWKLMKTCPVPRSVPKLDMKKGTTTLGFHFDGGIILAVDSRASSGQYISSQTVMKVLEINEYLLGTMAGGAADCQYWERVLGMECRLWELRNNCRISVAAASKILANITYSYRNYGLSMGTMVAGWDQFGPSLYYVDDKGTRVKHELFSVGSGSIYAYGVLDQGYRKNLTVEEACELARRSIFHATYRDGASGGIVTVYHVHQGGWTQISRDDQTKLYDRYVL

Homo sapiens = species on record: Homo sapiens; assay: To identify inhibition of the IFN signalling (Jak-Stat) pathway via expression of an eGFP reporter gene under the control of an IFN-stimulated response element (ISRE) containing MxA promoter.; type: functional; conditions: 30 µM
[7] = molecular target: T4, Tyrosyl-tRNA synthetase, putative (Trypanosoma cruzi (strain CL Brener)) (UniProt Q4DSP6); assay: Trypanosoma cruzi tyrosyl tRNA synthetase (TcYRS) _High Tyrosine SOP; type: functional; conditions: 30 µM; also: in the data most compounds retested in dose-response had high values
T4 sequence (whole entry): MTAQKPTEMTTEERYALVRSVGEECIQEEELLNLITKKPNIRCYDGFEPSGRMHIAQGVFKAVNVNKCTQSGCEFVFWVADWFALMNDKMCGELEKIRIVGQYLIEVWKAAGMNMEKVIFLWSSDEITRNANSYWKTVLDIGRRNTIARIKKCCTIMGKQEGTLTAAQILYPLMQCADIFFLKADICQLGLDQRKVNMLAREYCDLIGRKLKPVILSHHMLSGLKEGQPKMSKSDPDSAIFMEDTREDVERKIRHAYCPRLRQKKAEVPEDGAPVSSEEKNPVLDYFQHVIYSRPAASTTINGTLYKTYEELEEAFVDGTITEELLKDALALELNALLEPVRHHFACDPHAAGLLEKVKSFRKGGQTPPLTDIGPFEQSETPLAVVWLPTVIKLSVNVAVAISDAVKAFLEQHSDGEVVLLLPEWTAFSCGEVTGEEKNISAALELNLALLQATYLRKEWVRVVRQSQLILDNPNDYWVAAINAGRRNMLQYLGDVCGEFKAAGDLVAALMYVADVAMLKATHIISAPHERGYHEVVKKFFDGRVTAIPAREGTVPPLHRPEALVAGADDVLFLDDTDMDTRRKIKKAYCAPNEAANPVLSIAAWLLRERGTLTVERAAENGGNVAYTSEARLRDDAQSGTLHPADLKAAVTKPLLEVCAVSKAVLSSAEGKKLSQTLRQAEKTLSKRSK

[8] = molecular target: T4, Tyrosyl-tRNA synthetase, putative (Trypanosoma cruzi (strain CL Brener)); assay: Trypanosoma cruzi tyrosyl tRNA synthetase (TcYRS) SOP; type: functional; conditions: 30 µM
[9] = molecular target: Chromo domain-containing protein 1 (Saccharomyces cerevisiae (strain ATCC 204508 / S288c) (Baker's yeast)) (UniProt P32657); assay: ScCHD-1 Enzyme Inhibition Assay; type: functional; conditions: 30 µM; also: in the data most compounds retested in dose-response had high values
Chromo domain-containing protein 1 (Saccharomyces cerevisiae (strain ATCC 204508 / S288c) (Baker's yeast)), sequence (P32657 whole entry, the tested form may be a part): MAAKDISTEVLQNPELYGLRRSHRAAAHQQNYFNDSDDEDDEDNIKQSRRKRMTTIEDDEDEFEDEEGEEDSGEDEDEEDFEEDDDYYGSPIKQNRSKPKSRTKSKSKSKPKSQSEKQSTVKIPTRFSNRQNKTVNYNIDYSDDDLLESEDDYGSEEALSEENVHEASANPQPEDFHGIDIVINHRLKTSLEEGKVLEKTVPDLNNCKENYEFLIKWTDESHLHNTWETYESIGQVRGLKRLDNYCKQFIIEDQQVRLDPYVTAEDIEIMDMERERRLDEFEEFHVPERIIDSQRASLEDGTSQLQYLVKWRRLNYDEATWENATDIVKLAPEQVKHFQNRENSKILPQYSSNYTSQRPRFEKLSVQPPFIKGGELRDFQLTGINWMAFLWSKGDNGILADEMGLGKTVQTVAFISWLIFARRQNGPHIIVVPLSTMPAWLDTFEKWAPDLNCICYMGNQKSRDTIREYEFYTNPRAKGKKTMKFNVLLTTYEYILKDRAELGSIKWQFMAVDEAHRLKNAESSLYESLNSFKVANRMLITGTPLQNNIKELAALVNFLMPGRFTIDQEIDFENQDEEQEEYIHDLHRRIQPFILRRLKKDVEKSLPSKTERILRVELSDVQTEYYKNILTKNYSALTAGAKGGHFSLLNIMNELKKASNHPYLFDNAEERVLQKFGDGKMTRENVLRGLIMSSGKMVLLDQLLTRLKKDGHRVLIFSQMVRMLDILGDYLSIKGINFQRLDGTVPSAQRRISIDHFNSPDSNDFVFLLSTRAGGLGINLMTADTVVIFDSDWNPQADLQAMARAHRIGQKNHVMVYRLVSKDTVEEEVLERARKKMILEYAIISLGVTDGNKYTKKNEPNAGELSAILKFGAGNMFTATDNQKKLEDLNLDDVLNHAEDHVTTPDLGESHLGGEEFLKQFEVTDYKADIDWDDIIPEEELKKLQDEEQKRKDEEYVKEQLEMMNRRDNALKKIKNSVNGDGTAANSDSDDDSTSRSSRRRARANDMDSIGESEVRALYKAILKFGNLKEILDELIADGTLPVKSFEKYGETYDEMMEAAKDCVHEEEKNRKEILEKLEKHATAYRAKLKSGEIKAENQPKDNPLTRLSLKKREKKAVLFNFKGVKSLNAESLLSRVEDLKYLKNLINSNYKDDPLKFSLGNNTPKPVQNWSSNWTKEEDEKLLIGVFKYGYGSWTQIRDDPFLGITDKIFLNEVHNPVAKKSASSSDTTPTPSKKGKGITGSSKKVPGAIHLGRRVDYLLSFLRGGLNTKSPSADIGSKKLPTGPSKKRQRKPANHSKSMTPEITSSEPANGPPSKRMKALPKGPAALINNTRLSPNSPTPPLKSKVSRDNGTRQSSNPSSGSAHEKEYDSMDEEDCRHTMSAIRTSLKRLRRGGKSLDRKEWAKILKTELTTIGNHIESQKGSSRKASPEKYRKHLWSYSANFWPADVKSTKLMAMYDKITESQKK

Protein translocase subunit SecA (Escherichia coli (strain K12)), sequence (P10408 whole entry): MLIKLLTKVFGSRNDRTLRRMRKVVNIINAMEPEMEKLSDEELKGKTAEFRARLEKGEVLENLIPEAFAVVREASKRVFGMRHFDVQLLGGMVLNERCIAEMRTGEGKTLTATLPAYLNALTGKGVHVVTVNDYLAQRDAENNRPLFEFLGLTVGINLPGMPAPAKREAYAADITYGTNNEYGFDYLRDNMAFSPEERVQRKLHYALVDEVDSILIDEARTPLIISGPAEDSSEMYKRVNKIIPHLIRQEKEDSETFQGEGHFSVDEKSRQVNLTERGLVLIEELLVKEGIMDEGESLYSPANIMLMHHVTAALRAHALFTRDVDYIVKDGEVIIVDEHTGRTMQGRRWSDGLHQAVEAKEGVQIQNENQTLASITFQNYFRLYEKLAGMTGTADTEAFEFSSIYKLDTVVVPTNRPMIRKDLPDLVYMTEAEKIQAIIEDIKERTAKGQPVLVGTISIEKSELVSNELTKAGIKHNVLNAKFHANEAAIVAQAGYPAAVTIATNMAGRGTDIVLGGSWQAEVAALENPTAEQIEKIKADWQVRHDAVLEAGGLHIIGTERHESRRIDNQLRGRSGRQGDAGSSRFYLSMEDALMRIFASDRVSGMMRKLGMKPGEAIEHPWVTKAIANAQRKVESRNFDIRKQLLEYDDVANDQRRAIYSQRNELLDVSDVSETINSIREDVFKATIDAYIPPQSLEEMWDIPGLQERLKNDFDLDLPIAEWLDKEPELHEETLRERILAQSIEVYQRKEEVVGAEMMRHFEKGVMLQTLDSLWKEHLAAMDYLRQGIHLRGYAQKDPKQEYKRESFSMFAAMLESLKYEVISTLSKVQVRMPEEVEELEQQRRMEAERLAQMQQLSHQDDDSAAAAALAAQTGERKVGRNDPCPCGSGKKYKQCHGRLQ
Sialic acid-binding Ig-like lectin 9 (Homo sapiens), sequence (Q9Y336 whole entry): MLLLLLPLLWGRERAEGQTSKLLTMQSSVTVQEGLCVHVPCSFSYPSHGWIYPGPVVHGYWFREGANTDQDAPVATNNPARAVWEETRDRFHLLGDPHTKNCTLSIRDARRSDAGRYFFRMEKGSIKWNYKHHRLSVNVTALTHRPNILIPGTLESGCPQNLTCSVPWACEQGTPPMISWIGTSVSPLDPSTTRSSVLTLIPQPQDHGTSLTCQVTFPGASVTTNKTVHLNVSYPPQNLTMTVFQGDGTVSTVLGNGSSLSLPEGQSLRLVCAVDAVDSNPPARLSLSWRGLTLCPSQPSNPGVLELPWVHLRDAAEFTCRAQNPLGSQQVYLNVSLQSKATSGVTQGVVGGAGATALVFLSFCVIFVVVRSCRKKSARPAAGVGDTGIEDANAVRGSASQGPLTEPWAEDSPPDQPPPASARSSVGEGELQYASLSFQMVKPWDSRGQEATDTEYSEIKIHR

| Compound | Percent Effect [1] [%] | Percent Effect [2] [%] | Percent Effect [3] [%] | Percent Effect [4] [%] | Percent Effect (Trypanosoma cruzi) [%] | Percent Effect [5] [%] | Percent Effect [6] [%] | Percent Effect (Homo sapiens) [%] | Percent Effect [7] [%] | Percent Effect [8] [%] | Percent Effect [9] [%] |
| --- | --- | --- | --- | --- | --- | --- | --- | --- | --- | --- | --- |
| Cc1nnc(N2CCC(CNC(=O)OC(C)(C)C)CC2)c(C#N)c1C | -4.74 | 7.79 | -1.74 | -8.54 | 1.47 | -0.21 | 7.2 | 26.6 | 2.86 | 11.8 | -16.5 |
| COCCO[C@H]1CCN(C(=O)C2CCOCC2)[C@H]1Cc1ccncc1 | -1.4 | 16 | -6.31 | -6.51 | -3.94 | -1.17 | 9.6 | 16.1 | 2.13 | 6.41 | -2.62 |
| Cc1nccc(-c2cccc(NCC(=O)N3CCCCCCC3)c2)n1 | -8 | -5.26 | 11.7 | -8.15 | -0.28 | -0.36 | 5.16 | 28.6 | 2.46 | -1.24 | -1.53 |
| O=S(=O)(C1CC1)N1C[C@H]2CCC[C@@]2(COc2ccccn2)C1 | -0.747 | 14.7 | 2.3 | 3.09 | -4.32 | 5.81 | 15.3 | -6.25 | 3.17 | 10.3 | -5.69 |
| COc1ccc(C(O)CNC(=O)NCc2csc(C)n2)cc1 (configuration not stated) | -3.31 | 18.9 | 1.28 | 1.81 | 6.41 | -2.03 | 19.6 | 11.3 | 7.92 | -8.54 | -6.16 |
| COCCCN(C)Cc1nc2c(cnn2C)c(=O)[nH]1 | -5.54 | 21.1 | -0.426 | -2.13 | 7.75 | 3.96 | 18.4 | -3.84 | 2.46 | 25.9 | -9.74 |
| CCC1=N[C@@]2(CC[C@@H]3CN(S(=O)(=O)CC)C[C@@H]32)C(=O)N1CC(C)C | -2.87 | 2.6 | -1.61 | 11.1 | -0.493 | -1.94 | 0.348 | 18.4 | 2.12 | 8.97 | -4.63 |
| Cc1cnn(CCNCc2ccc(F)cc2Cl)c1 | -3.52 | 8.11 | -1.08 | 10.9 | -1.02 | 0.554 | 10.9 | -9.92 | 1.98 | 13.4 | 1.6 |
| COc1ccc(CN2C[C@@H]3OCCN(CC4CCCO4)[C@@H]3C2)cc1 (some centres not stated) | -0.662 | 10.8 | 2.03 | -5.49 | 6.16 | -4.78 | 17.3 | 3.23 | 3.24 | 12.8 | 5.65 |
| Cc1cc2n(n1)CC(CNCc1ccc(-n3cccn3)nc1)CN2 (configuration not stated) | -1.63 | 5.26 | -8.03 | 8.37 | 13.2 | -0.766 | 7.69 | 1.93 | 11.3 | 21.9 | -9.89 |
| CC(=O)N1CCN(CCNS(=O)(=O)c2ccc(C)c(F)c2)CC1 | -5.17 | 18.4 | -1.98 | -13.7 | 3.41 | 1.18 | 7.96 | 3.39 | -1.06 | 13 | -13.1 |
| CNS(=O)(=O)c1ccc(C(=O)NCCc2ccccn2)cc1 | -1.2 | 13.2 | -0.141 | 1.24 | -0.28 | -5.4 | 10.2 | -22.9 | 7.39 | 16.1 | -7.59 |
| Cc1cnc2n(c1=O)CC(C(=O)NC1CC1)CS2 (configuration not stated) | -4.55 | -21.9 | -9.15 | -1.37 | 0.979 | 4.54 | 6.21 | 1.36 | 2.15 | 0 | -5.19 |
| Cc1cccnc1NC(=O)CSc1ccc2c(c1)OCCO2 | -3.38 | -4.17 | -2.48 | -6.94 | -2.04 | -1.77 | 8.42 | 7.78 | 0 | -2.56 | -2.02 |
| CCS(=O)(=O)N1CC[C@H](OC)[C@@H]1Cc1ccncc1 | -2.5 | 13.5 | -1.61 | -11.3 | -4.59 | -9.87 | 15.3 | 7.61 | 0 | 7.69 | -5.24 |
| Cc1nc(C)c(C(=O)N2CCC(Nc3cccnc3)CC2)s1 | 0.905 | -2.74 | -10.4 | 50.9 | -3.37 | 8.38 | 14.5 | -5.72 | 2.08 | 3.7 | -3.74 |
| COCCNC(=O)[C@H]1CN(Cc2nccs2)C[C@H]2OCC[C@@H]12 | -3.36 | 16.4 | -2.81 | 11.4 | 3.17 | 2.4 | 6.25 | 15.8 | 5.21 | 1.24 | -0.333 |
| CCn1cnnc1C1CCN(C(=O)C(OC)c2ccccc2)CC1 (configuration not stated) | -2.02 | 18.2 | 6.32 | -9.96 | 5.58 | -1.05 | 17.9 | -11 | 8.57 | 18.8 | -17.7 |
| Cc1nc(NC(=O)CN2CCc3c(nc(C(C)C)n3C)C2)sc1C | -3.02 | 5.41 | -2.02 | 11 | 8.69 | -1.43 | 19.8 | 15 | 6.88 | 19.5 | -1.68 |
| CC(Oc1ccccc1C(F)(F)F)C(=O)NS(=O)(=O)C(C)C (configuration not stated) | 7.54 | 0 | 5.54 | -3.2 | 4.88 | -2.92 | 14.1 | -2.84 | 6.93 | 11 | -6.88 |
| O=C(CCCNc1ncccn1)N1CCCC(n2cccn2)C1 (configuration not stated) | -7.67 | -1.27 | 0.0579 | -1.81 | -3.18 | -4.52 | 2.23 | 14.1 | -3.12 | -2.53 | -14.1 |
| CCCNC(=O)c1ccc2c(c1)C(=O)N(CC(C)C)C2=O | -2.78 | -8.11 | 0.767 | 5.78 | -2.32 | -10 | 3.45 | 0.98 | 0.529 | 2.44 | -2.46 |
